Compound activity deposited in PubChem by National Center for Advancing Translational Sciences (NCATS).
TGFb SMAD3 inh: TGF-b pathway inhibition; HepG2 CAGA-GFP TGF-b/SMAD3 reporter, GFP fluorescence, 18 h; TGF-beta stimulated, 500 pg/mL final; Potency, µM (series often up to 46.1 µM), inactives show at the top dose activity, negative = inhibition, actives largely listed as inhibitors; 410,000 compounds, 1.2% hits; further: potency means the concentration at half of the fitted maximal effect; on the % scale 0 is the no-effect control and ±100 the full control effect; nearly all actives have a fitted effect of over 65% in size
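HEPG2 CAGA-GFP reporter cells (1000/well, DMEM with 1% FBS) received compounds, then recombinant TGF-beta at 500 pg/mL final for 18 hours at 37 degrees C. Per-cell GFP summed per well was normalised to unstimulated and stimulated DMSO controls before curve fitting.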
IL-1B inflam inh: inflammasome signaling inhibition, IL-1 beta readout; AID 743279; THP-1 LPS/ATP IL-1B secretion, AlphaLISA, 16 h; hits give low values; 360,000 compounds, 4.7% hits; activity change, % at 57.5 µM; in the data active means activity change below about -50%; inconclusive means mostly about -30% to -49%; further: on the % scale 0 is the no-effect control and ±100 the full control effect
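THP-1 cells pretreated 1 hr with compounds (up to 57.5 uM final), then stimulated with LPS (250 ng/mL final) plus ATP (1.25 mM final); secreted IL-1B measured by AlphaLISA after 16 hr, decreased signal indicating inhibition.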
HT1080 IDH1KD tx: toxicity to HT-1080 IDH1 knockdown cells (counter line); HT-1080 IDH1 knockdown viability, ATP luminescence, 48 h; Potency, µM (doses to about 46.1 µM), for the others: at the top dose activity, negative = toxicity, hits mostly cytotoxic; 360,000 compounds, 2% hits;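 further: potency means the concentration at half of the fitted maximal effect; 0% = DMSO wells and -100% = cell-free medium wells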
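% activity derives from luminescence (CellTiter-Glo), normalised to DMSO and no-cell wells. HT-1080-IDH1KD cells, 750/well, had 48 h compound exposure at 37 °C.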
HT1080-NT tox: kills 2HG-producing HT-1080-NT fibrosarcoma cells. Potency, µM (highest dose often 46.1 µM), inactives show at the highest dose activity, negative = less viability, usual class: cytotoxic. 360,000 compounds, 1.6% hits. AID 686970. HT-1080-NT fibrosarcoma viability, CellTiter-Glo ATP luminescence, 48 h;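 further: NT is the 2HG producing partner of a matched IDH1 knockdown line; potency means the concentration at half of the fitted maximal effect; 0% = DMSO-treated cells and -100% = media-only wells without cells; nearly all actives have a fitted effect of over 55% in size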
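Viability by CellTiter-Glo luminescence after 48 h compound exposure at 37C of HT-1080-NT cells (750/well, RPMI, 5% FBS). % activity scaled between DMSO wells and medium-only wells, then curve-fitted and categorized by curve class.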
Giardia kill: kills Giardia lamblia. 340,000 compounds, 0.15% hits. activity change, % at 7.66 µM, hits read low. AID 540267. Giardia lamblia trophozoite viability; in the data active means activity change below about -80%; inconclusive means between about -30% and that limit;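 further: parasites exposed to compound for two days anaerobically before the ATP read; on the % scale 0 is the no-effect control and ±100 the full control effect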
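Luminescent ATP signal served as the viability read-out, measured 15-30 min after adding ATP detection reagent to trophozoites that had been incubated with compounds for 48 hrs at 37 deg C anaerobically at 100 cells/well.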
HepG2 tox: counter-screen for TGF-b inhibitors: cytotoxicity in HepG2 cells. HepG2 CAGA-GFP viability, ATP luminescence, 18 h. Potency, µM (titrated, usually from 46.1 µM), for inactives: at the highest dose activity change, negative = cytotoxicity, usual class: cytotoxic. 410,000 compounds, 0.76% hits. AID 588856; further: potency means the concentration at half of the fitted maximal effect
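CellTiter-Glo luminescence gave cytotoxicity after 18 hours at 37 degrees C. The cells were HepG2 CAGA-GFP in 1% FBS DMEM, stimulated with 500 pg/mL TGF-beta after compound addition. %Activity was normalised to no-cell wells (complete cell-killing) and DMSO (no toxicity), and curves were fitted and classified.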
Starred values were filed as active, the others as inactive; ? = inconclusive; . = not tested or not shown. Hits are enriched below; roughly 6.5% of the tested compounds scored in any of these assays. Unless noted, the call rests on the fitted dose curve; in most records, active means well fitted curve in the direction sought with a large enough effect; inconclusive means small, poorly fitted or top-dose-only effect, or another doubt; inactive means no such curve, though single readings can be large; an effect the other way counts as inactive or inconclusive.

SMILES	TGFb SMAD3 inh	IL-1B inflam inh	HT1080 IDH1KD tx	HT1080-NT tox	Giardia kill	HepG2 tox
O=C(C1=C[C@H](c2ccccc2)C[C@H](OCc2ccc(CO)cc2)O1)N1CCN(Cc2ccc3c(c2)OCO3)CC1	-20%	-53*	-27%	-29%	-4	2%
Cc1cccc(N=N/C(=C\O)C(=O)c2ccc(Br)cc2)c1	10µM*	-85*	?	?	3	-70%
O=C(COc1ccccc1)Nc1ccc(N2CCN(C(=O)c3ccco3)CC2)cc1	-10%	-3	13%	26%	-12	10%
CSCCC(c1nc2ccccc2[nH]1)n1c(-c2ccc(C)cc2)nc2ccccc21 (stereo not given)	.	-13	?	-5%	.	.
Cc1cnc(NC(=O)c2ccc3c(c2)OCCO3)s1	-11%	61	7.3µM*	7.3µM*	-91*	-47%
COc1cccc2c1C(=O)c1c(O)c3c(c(O)c1C2=O)C[C@@](O)(C(C)=O)C[C@@H]3O[C@H]1C[C@H](N)[C@H](O)[C@H](C)O1	?	-110*	0.15µM*	0.073µM*	9	11%
CN1/C(=C\C(=O)C[n+]2ccc3ccccc3c2)C(C)(C)c2ccccc21	-21%	-53*	?	?	-12	-20%
CCOC(=O)c1nc(S(C)(=O)=O)ncc1Cl	?	-98*	6.3µM*	8.9µM*	-7	11µM*
COc1ccc(NC(=O)c2cc(-c3ccc4c(c3)OCO4)on2)cc1OC	-13%	6	7%	1%	16	-19%
O=C(NCc1nc(-c2ccccc2)no1)c1ccco1	-27%	.	.	.	.	-17%
COCc1c(C(=O)OC)nnn1-c1ccc(C(F)(F)F)cc1[N+](=O)[O-]	0%	-72*	16%	18%	9	-2%
CCn1ccnc1CN(C)Cc1cn(C)nc1-c1ccccc1F	6%	-5	6%	9%	-2	1%
CCN(CC)c1ccc(C(=C2C=CC(=[N+](CC)CC)C=C2)c2ccc(S(=O)(=O)O)cc2S(=O)(=O)[O-])cc1	-7%	-94*	?	23µM*	?	-50%
CN1C(CCl)Nc2cc(Cl)c(S(N)(=O)=O)cc2S1(=O)=O (stereo not given)	-3%	-4	3%	3%	3	3%
COc1ccc(CNc2nc(-c3ccccc3)nc3ccccc23)cc1OC	0%	-62*	-28%	?	-8	8%
Cc1ccc(C)c(S(=O)(=O)/N=C2\C=C(NS(=O)(=O)c3ccccc3)C(=O)c3ccccc32)c1	?	42	-16%	-9%	-12	-16%
CCCCOc1ccccc1C1CC(=O)Nc2ccc3ccccc3c21 (stereo not given)	?	.	.	.	.	11µM*
O=C(COc1ccccc1)NCCc1csc(-c2ccc(Cl)cc2)n1	11µM*	.	.	.	.	-73%
CCCN(CCC)Cc1c(C(=O)N/N=C/C(C)=C\c2ccccc2)nnn1-c1nonc1N	?	-68*	?	-19%	-7	4%
CCCCN(CCCC)Cc1ccc(C(=O)NNC(=O)Nc2ccc(Cl)cc2)o1	5%	-57*	-20%	-28%	15	-17%
Cc1onc(-c2c(Cl)cccc2Cl)c1C(=O)N1CCN(c2ccccc2F)CC1	-9%	4	-1%	-3%	5	2%
CCN(CC(=O)NCc1ccc(F)cc1)c1ccc(S(C)(=O)=O)cc1[N+](=O)[O-]	13%	20	16%	-3%	-1	-10%
O=c1cc(N/N=C/c2ccccc2)[nH]c(=O)[nH]1	9%	-99*	7.3µM*	3.7µM*	6	4%
O=C(Nc1nc(-c2ccccn2)cs1)c1ccc(Cl)s1	?	89	4.1µM*	?	-26	-15%
O/N=C/c1ccc2cccc(OCc3ccccc3)c2n1	-22%	19	-2%	-4%	-7	-9%
